# Most compounds without a hit are left out; they make up all but 4.1% or so of the library.
# CaV13 ICDI inh = Primary screen for inhibitors of IQ motif and Ca2+-dependent inactivation inhibitor domain binding in CACNA1D, Förster resonance energy transfer in living cells, …. inhibition, % at 12.3 µM. HEK cells, CFP/YFP FRET ICDI-IQ, plate reader, 10 min; percent FRET-ratio fall versus neutral wells. 0.098% of 340,000 active. AID 743397;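 active means mean replicate inhibition of at least 30% and at least 1% of replicates passing that level; inconclusive means only one of the two criteria is met; inactive means neither criterion is met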;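 further: 0% = median of the neutral control wells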
# PolyA inhibitor = yeast polyadenylation inhibition | S. cerevisiae SKY197-pL101 polyadenylation reporter, beta-gal luminescence; efflux-impaired pdr1/pdr3 knockout yeast; score 100 = 6 SD above DMSO | activity score, % at 12 µM | 0.02% of 300,000 active | AID 1875;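 active means lowest replicate activity score at least 50, where 100 means six control SD above control mean; inconclusive means lowest score under 50 but half or more replicates reach 50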;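 further: yeast exposed to compound for 9 h at 30 °C; higher score means more reporter readthrough which indicates perturbed polyadenylation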
# PfM18AAP inh-1 = blocks P. falciparum M18 aspartyl aminopeptidase; inhibition, % at 7.35 µM; recombinant PfM18AAP, H-Glu-NHMec fluorogenic cleavage; 1.2% of 290,000 active;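 active means inhibition above the campaign mean inhibition over all tested compounds plus 3 SD, cut at about 28% in these data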;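 further: 0% = plate median of test compound wells and 100% = 2 mM ZnCl2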
# IDE inh = cellular human IDE inhibition; P14735; HEK cells, FAbetaB cleavage, fluorescence polarization; inhibition, % at 5.59 µM; 0.41% of 320,000 active; AID 434962;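 active means percent inhibition above the average of all tested compounds plus 3 SD, set per screening campaign, cut at about 16% in these data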;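 further: IDE supplied by intact live HEK cells; FP after avidin binding of uncleaved biotin substrate so inhibition keeps polarization high; 0% = DMSO wells and 100% = 60 µM reference IDE inhibitor Ii1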
# ALR H2O2 inh = inhibitors of human sulfhydryl oxidase ALR; P55789; purified ALR, DTT oxidation, H2O2 HRP-luminol luminescence; inhibition, % (concentration not given with the values); 3.8% of 290,000 active;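 active means mean replicate inhibition above about 79%, with every replicate also reaching it, limit read from the data; inconclusive means only one of the two criteria met; inactive means mean below limit and not every replicate reaching it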
# Target sequence (P55789 whole entry, looked up): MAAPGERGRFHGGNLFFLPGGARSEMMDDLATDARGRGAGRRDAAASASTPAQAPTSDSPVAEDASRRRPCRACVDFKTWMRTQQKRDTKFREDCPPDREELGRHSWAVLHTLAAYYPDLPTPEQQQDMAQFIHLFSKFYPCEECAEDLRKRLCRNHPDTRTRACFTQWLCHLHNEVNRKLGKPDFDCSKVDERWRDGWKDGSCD
# IDE act = activators of human insulin-degrading enzyme in cells; AID 493087; 0.073% of 340,000 active; HEK cells, FAbeta-B cleavage, fluorescence polarization; 0% vehicle, 100% cell-free pure enzyme wells; activation, % at 5.96 µM; P14735;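 active means activation above the mean of all tested compounds plus 3 SD, set per screening campaign, cut at about 17% in these data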
# PfM18AAP inh-2 = confirmation of Plasmodium falciparum M18 aspartyl aminopeptidase inhibitors; shares compounds with PfM18AAP inh-1; recombinant PfM18AAP, H-Glu-NHMec fluorogenic cleavage; inhibition, % at 7.35 µM; 28% of 2,400 active; AID 2170;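 active means mean inhibition over replicate wells above the hit cutoff set for the earlier primary screen, cut at about 29% in these data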;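 further: 0% = median of test compound wells and 100% = 2 mM ZnCl2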
# CTSL1 confirm = counter-screen for PFM18AAP inhibitors: confirmation of human cathepsin L inhibitors | shares compounds with PfM18AAP inh-1 | purified cathepsin L1, Z-Leu-Arg-MCA fluorescence | inhibition, % at 5.96 µM | 2,400 tested, under 10 active;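 active means average inhibition across replicates above the hit cutoff set in the earlier primary screen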;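 further: 0% = median of test compound wells and 100% = Z-Phe-Ala-diazomethylketone 1 µM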
# Target sequence (P07711 whole entry, looked up): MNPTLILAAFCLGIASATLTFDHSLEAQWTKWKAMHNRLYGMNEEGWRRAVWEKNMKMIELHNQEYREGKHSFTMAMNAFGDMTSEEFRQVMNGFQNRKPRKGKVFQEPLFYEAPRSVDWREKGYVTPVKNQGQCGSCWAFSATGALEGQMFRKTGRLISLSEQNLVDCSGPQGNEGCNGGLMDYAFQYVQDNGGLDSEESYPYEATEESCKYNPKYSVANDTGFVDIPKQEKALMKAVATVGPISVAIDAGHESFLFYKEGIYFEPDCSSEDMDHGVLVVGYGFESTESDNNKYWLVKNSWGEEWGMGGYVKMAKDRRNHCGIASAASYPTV
# * marks the source's active call; other numbers are inactive results; u = inconclusive; x = no result given.
SMILES,CaV13 ICDI inh,PolyA inhibitor,PfM18AAP inh-1,IDE inh,ALR H2O2 inh,IDE act,PfM18AAP inh-2,CTSL1 confirm
CC1(C)CC(=O)C2=C(C1)OC(c1ccc(O)cc1)C(C#N)=C2N (stereo not drawn),-5,0,6,2,1,-5,x,x
O=C(Nc1ccccc1Cl)N1CCN(c2ccc3nnc(-c4ccccc4)n3n2)CC1,x,-14,3,8,x,-14,x,x
O=C(O)c1ccccc1-c1ccccc1C(=O)NNc1ccc([N+](=O)[O-])cc1,-15,5,53*,5,-20,7,22,0
CC(C)NC(=S)NNc1nc2ccccc2s1,11,-2,41*,2,19,-15,34*,1
O=[N+]([O-])/C(C(Cl)=C(Cl)Cl)=C(\Nc1ccc(F)cc1)n1cncn1,x,11,81*,-6,96*,x,79*,8
O=C(Nn1cnnc1)c1cc(Br)ccc1Cl,-5,14,60*,5,2,3,55*,-3
O=C(CSc1n[nH]c(-c2ccccc2)n1)c1ccc(O)c(O)c1,-9,8,60*,1,99*,4,36*,0
NC(=O)Cc1c[nH]c2cccc(O)c12,-3,4,47*,2,75,2,12,-5
Cc1ccc(-n2c(SCC(=O)Nc3ccc4c5c(cccc35)CC4)nc(O)cc2=O)cc1,-1,3,1,6,x,1,x,x
CN(/N=C\c1ccc(O)c(O)c1)c1nc(-c2ccccc2)cc(-c2ccccc2)n1,-18,-5,50*,1,51,5,24,-3
Cc1cc(NC(=O)CSc2nnc(-c3ccc(O)cc3)o2)no1,3,-25,38*,-2,-9,-8,-48,-7
O=[N+]([O-])c1cccc(-c2cn(-c3ccccc3)c(=S)[nH]2)c1,-6,-10,50*,-5,2,-1,50*,-4
O=C(Nn1cnnc1)c1ccc(Cl)c(Cl)c1,-5,-15,52*,0,17,0,50*,2
N#CCC(=O)Nc1ccc(C(=O)OCC(=O)NNC(=O)c2ccc(Cl)cc2)cc1,-7,-12,x,1,67,1,x,x
O=C(COC(=O)c1oc2ccccc2c1COc1ccccc1)NCCN1C(=O)CSC1=O,-2,8,3,-2,3,2,x,x
Oc1ccc(-c2csc(Nc3cccc4ccccc34)n2)cc1O,-20,4,55*,7,73,-1,25,-13
O=C(O)C1Sc2[nH]c(=O)sc2C2c3ccc(O)cc3OC(=O)C12 (stereo not drawn),-3,x,38*,12,68,1,5,-7
CCOC(=O)C1=C(C)N=c2s/c(=C\c3cccc(OCC(=O)O)c3)c(=O)n2C1c1ccccc1 (stereo not drawn),2,-8,11,x,7,1,x,x
Cc1cccc(C(=O)n2cnnc2N)c1,-19,-6,45*,2,10,-1,56*,-1
Oc1cc(O)c2c(c1)O[C@H](c1ccc(O)c(O)c1)[C@H](O)C2,-5,-9,81*,-6,99*,5,66*,1
CN1C(=O)/C(=C/c2cn(CC(=O)N3CCCCC3)c3ccccc23)NC1=S,-2,x,-6,x,0,-4,x,x
C/C(=N\NC(=O)c1ccncc1)c1ccc(N2CCOCC2)cc1,-1,x,x,-3,60,4,x,x
O=C(CSc1ncnc2ccccc12)Nc1ccc(N2CCOCC2)cc1,x,-12,4,x,x,x,x,x
CC/C(CC(=O)C(F)(F)F)=N\NC(=O)/C(C#N)=C/N(C)C,-2,21,43*,5,1,1,-54,8
O=C(CSc1c[nH]c2ccccc12)NC1CCCC1,-4,-4,4,1,-14,-7,x,x
SMILES,CaV13 ICDI inh,PolyA inhibitor,PfM18AAP inh-1,IDE inh,ALR H2O2 inh,IDE act,PfM18AAP inh-2,CTSL1 confirm
Cc1ccc(OCC(=O)NC2CCCCCC2)cc1C,-10,8,-3,2,-1,2,x,x
Cc1c(Cc2ccccc2)c(=O)oc2c(O)c(O)ccc12,-5,-11,47*,x,x,x,23,8
Cc1cc(C)cc(Nc2c(F)c(F)c(F)c(F)c2C(=O)O)c1,-2,-3,4,0,42,x,x,x
O=[N+]([O-])c1ccc(NNS(=O)(=O)c2cc(Cl)ccc2Cl)nc1,-3,-7,55*,x,100*,-1,-3,1
CC(=O)NC1CC2CCCC(C1)N2C(=O)Nc1cccc(Cl)c1 (stereo not drawn),-2,x,x,x,x,8,x,x
CC(CCN1CCN(c2ccc(F)cc2)CC1)c1ccccc1 (stereo not drawn),-2,-10,1,2,36,-2,x,x
COc1cc(/C=N/NC(=O)CCN2CCN(C(c3ccccc3)c3ccccc3)CC2)ccc1O,-18,9,7,0,x,-3,x,x
Cc1c(-c2ccccc2)sc(N)c1C(=O)N1CCOCC1,-5,1,36*,5,99*,1,-17,-1
CCCCn1c(N)c(N(CCOC)C(=O)c2cnc(C)cn2)c(=O)[nH]c1=O,-1,10,x,0,-3,8,x,x
CCN(CC)S(=O)(=O)c1ccc(N/N=C/c2cc(OC)ccc2O)nc1,-13,-9,57*,-6,x,-2,-9,1
CC(Sc1ncn[nH]1)C(=O)NCc1ccccc1 (stereo not drawn),-7,18,35*,3,-16,2,17,-1
CCOc1ccc2ccccc2c1/C=N/NC(=O)c1ccc(C)nc1,-3,-8,7,4,4,1,x,x
NC(=O)NNc1cccc(Cl)n1,-4,9,47*,6,x,7,8,1
Cc1cc(/C=C2\Sc3ccccc3N2C)cc(C)[n+]1CC1CCCO1 (stereo not drawn),-4,x,50*,x,x,x,-41,3
COc1cccc(NC(=O)Nn2cnnc2)c1,x,4,63*,x,-2,-4,49*,1
Cc1ccc(C(=O)NNc2cc(=O)n(C)c(=O)n2C)cc1C,-7,23,10,2,-15,4,x,x
COc1cc(/C=N/Nc2ccccc2C(F)(F)F)ccc1O,-7,4,39*,-6,12,2,-13,0
Fc1ccc(CNc2ccccn2)cc1,-20,2,-2,x,-1,3,x,x

# Screens from PubChem.
